Bioassay records from PubChem.
An excerpt weighted towards active compounds, which were near 22% of everything screened.
CYP2C9 inhib: inhibitors of human CYP2C9. P11712. CYP2C9 Supersomes, luciferin-H conversion, luminescence. inhibition, % at 5 µM. actives 20% (n = 96,000). AID 777;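 active = blocking of liver enzyme CYP2C9 beyond about 50% at 5 µM, limit read from the data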
Target sequence (P11712 whole entry, looked up): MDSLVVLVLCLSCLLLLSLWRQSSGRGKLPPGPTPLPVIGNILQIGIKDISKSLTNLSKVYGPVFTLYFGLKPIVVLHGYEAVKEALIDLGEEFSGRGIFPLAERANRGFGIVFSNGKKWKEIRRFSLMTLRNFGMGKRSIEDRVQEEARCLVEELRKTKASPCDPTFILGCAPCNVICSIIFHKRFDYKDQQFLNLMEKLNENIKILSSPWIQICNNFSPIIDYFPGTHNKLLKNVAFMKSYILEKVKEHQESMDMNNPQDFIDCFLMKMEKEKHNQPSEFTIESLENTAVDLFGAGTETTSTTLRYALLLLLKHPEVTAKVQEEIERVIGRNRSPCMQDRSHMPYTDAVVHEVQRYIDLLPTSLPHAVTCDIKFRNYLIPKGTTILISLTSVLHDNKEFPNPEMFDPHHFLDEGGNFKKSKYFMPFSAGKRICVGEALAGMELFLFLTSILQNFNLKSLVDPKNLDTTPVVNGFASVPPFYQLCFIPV
E-sel TNF inh: blocks E-selectin expression induced by TNF alpha; HUVEC TNFa-induced E-selectin immunofluorescence, high content; inhibition, % at 2 µM; actives 0.71% (n = 120,000); AID 1246;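 active = inhibition above the batch mean plus 3 SD, and confirmed as a hit on visual image review, cut at about 43% in these data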;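 note: 0% = TNF-stimulated DMSO wells and 100% = unstimulated control wells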
cytoskel mod: cytoskeleton assembly modification. actives 0.18% (n = 91,000). AID 836. inhibition, % at 2 µM. HUVEC TNFa F-actin phalloidin imaging, high content;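 active = inhibition above the batch mean plus 3 SD and confirmed as a hit by visual image inspection, cut at about 30% in these data, passing the limit was not always enough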
CYP2C9 act: CYP2C9 (human) activation | AID 1024 | P11712 | actives 1.4% (n = 96,000) | activation factor at 5 µM | recombinant CYP2C9, luciferin-H conversion, luminescence; stronger effect = higher value; factor 1 = untreated enzyme, 0 = blocked;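 active = activation factor of 2 or more for CYP2C9 at a 5 µM dose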;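 note: 0 = sulfaphenazole-blocked wells and 1 = vehicle-only wells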
CYP2C19 activ: cytochrome P450 2C19 (human) activation. 96,000 tested, under 10 active. activation factor at 5 µM. recombinant CYP2C19, luciferin-H EGE luminescence; stronger effect = higher value; 0 = fully inhibited enzyme, 1 = untreated enzyme. P33261;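 active = activation factor of at least 2 at 5 µM in the primary screen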;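 note: 0 = wells with 2.5 mM tranylcypromine and 1 = vehicle-only wells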
CYP2C19 inhib: human CYP2C19 inhibition | P33261 | CYP2C19 Supersomes, luciferin-H EGE luminescence, 30 min | inhibition, % at 5 µM | actives 21% (n = 96,000) | AID 778;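 active = CYP2C19 inhibition above a set limit at 5 µM in the primary screen, cut at about 50% in these data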;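 note: plate controls were negative control wells for no effect and 2.5 mM tranylcypromine positive control for full effect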
Starred values were filed as active, the others as inactive; nt = no result given.

SMILES	CYP2C9 inhib	E-sel TNF inh	cytoskel mod	CYP2C9 act	CYP2C19 activ	CYP2C19 inhib
C[C@@H]1C2C[C@@]34COC(=O)C3=CC=C[C@H]4[C@@]13C[C@H](c1ccoc1)O[C@@H]3O2	nt	-18	nt	nt	nt	nt
CC#CP(=O)(OC)C(O)(CF)c1ccccc1 (stereo unspecified)	nt	2	nt	nt	nt	nt
CCC(=NCCO)c1c(O)n(C2CCCCC2)c(=O)[nH]c1=O	37	nt	10	0.6	0.4	61*
CN(C)C(=O)Oc1ccc(OC(=O)N(C)C)cc1	19	nt	-2	0.8	0.9	9
Cc1c2cnn(CC(=O)N3CCC4(CC3)OCCO4)c(=O)c2c(C)n1Cc1ccc(F)cc1	21	nt	nt	0.8	0.5	53*
O=C(Cn1ncc2c3ccccc3n(Cc3ccccc3F)c2c1=O)N1CCC2(CC1)OCCO2	69*	nt	nt	0.3	0.6	43
O=c1[nH]c(=O)n(Cc2ccccc2)c(O)c1C=NCCN1CCNCC1	23	-9	9	0.8	0.8	17
C=CCn1c(O)c(C(C)=NCCc2ccccc2)c(=O)[nH]c1=O	25	6	-7	0.7	0.9	6
COc1ccc(-c2nc(CSCC(=O)N3CCC4(CC3)OCCO4)c(C)o2)cc1OC	-5	nt	nt	1	0.9	10
O=C(NC1CN2CCC1CC2)c1ccc(-c2ccc([N+](=O)[O-])cc2)o1 (stereo unspecified)	nt	-24	nt	nt	nt	nt
CCCCSC1=NN1c1nc(N)nc(C)c1CC	34	-5	-10	0.7	0.6	39
CN1C(=O)C(=Cc2ccc(N3CCCCCC3)o2)C(=O)N(C)C1=S	23	-45	12	0.8	0.4	59*
O=C(C(Cc1ccccc1)NS(=O)(=O)c1ccc(F)cc1)N1CCC2(CC1)OCCO2 (stereo unspecified)	37	10	-1	0.6	0.2	80*
COc1cccc(-c2cc(C(F)(F)F)n3nc(C(=O)N4CCC5(CC4)OCCO5)cc3n2)c1	69*	-2	-7	0.3	0.2	77*
C=CCn1c(O)c(C(CC)=Nc2cc(OC)ccc2OC)c(=O)[nH]c1=O	90*	nt	18	0.1	0.2	79*
CC12CN3CC(C)(CN(C1)C3c1ccco1)C2=O (stereo unspecified)	6	nt	29	0.9	0.9	5
O=C(c1cc(-c2ccccc2)nc2ccccc12)N1CCC2(CC1)OCCO2	38	-13	-2	0.6	0.4	57*
CCCCCn1c(=O)c(C(=O)NCc2ccncc2)c(O)c2ccccc21	74*	nt	nt	0.3	0.3	71*
C=CCn1c(O)c(C(C)=NCc2cc(OC)cc(OC)c2)c(=O)[nH]c1=O	85*	10	34	0.2	0.2	83*
CN1CCN(CCC(C#N)(c2ccccc2)c2ccccc2)CC1	8	nt	-8	0.9	0.9	7
O=C(Cn1ncc2ccccc21)N1CCC2(CC1)OCCO2	-4	-3	-11	1	0.5	55*
CCN1CCC2(CCNC2)C1 (stereo unspecified)	-19	98*	12	1.2	1.2	-24
CCCC1C(C#N)=C(N)Oc2c1c(=O)oc1ccccc21 (stereo unspecified)	nt	-23	6	nt	nt	nt
CP(=O)(O)CCCN	24	-4	-9	0.8	0.4	61*
COc1ccccc1-n1c(O)c(C=NCCN2CCNCC2)c(=O)[nH]c1=O	58*	-4	3	0.4	0.7	35
SMILES	CYP2C9 inhib	E-sel TNF inh	cytoskel mod	CYP2C9 act	CYP2C19 activ	CYP2C19 inhib
Cc1oc(-c2cccs2)nc1CSCC(=O)N1CCC2(CC1)OCCO2	-14	67*	-12	1.1	0.6	44
C/C(=N\N1CCN(C)CC1)c1c(O)n(Cc2ccccc2)c(=O)[nH]c1=O	nt	32	nt	nt	nt	nt
CCN(CC)C1=NC(=[N+](CC)CC)c2ccccc21	31	-9	-7	0.7	1.1	-14
O=C(c1cccn2c(=O)c3ccccc3nc12)N1CCC2(CC1)OCCO2	-8	7	-15	1.1	0.9	11
CC(=O)C1C(=O)NC23CCCCC2C1c1ccccc1O3 (stereo unspecified)	9	-15	5	0.9	0.8	21
O=C(c1ccc2c(c1)OCO2)N1CCC2(CC1)OCCO2	-5	-14	nt	1	0.1	88*
Clc1ccc2c(c1)C(c1ccccc1Cl)=NCc1nnc(N3CCN(CCSc4ccccc4)CC3)n1-2	68*	-28	10	0.3	0.9	8
